# Laboratory results as given in the supplement of paper PMC10849652.
# The full data set covers some 7,900 targets. This sample favours those with a hit. About 0.6% of all pairs of compound and target were hits. Unmarked numbers belong to inactive results.
# Experiments:
# Experiment in all cases: log2 fold change, soluble protein after heating vs DMSO (PISA); higher = thermal stabilisation; K562 cells, 10 uM, 30 min; active = over 0.2 and 3.5 SD of the protein, either way, in both replicates (recomputed)
# [1] = compound: COC1=CC=C(C=C1)CN2C=CC3=C2C=C(C=C3)C(=O)NO
# Summary of the method: (§1)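 Quantification of soluble protein used TMTpro 16plex LC-MS/MS, with channel sums equalised. Samples were the supernatant after 21,000xg for 90 min of pooled aliquots from K562 cells (2×10^6 cells/mL) treated with 10 μM compound for 30 min, heated for 3 min over 48°C-58°C, and extracted in PBS with 0.5% NP-40 at 4°C. Values, from duplicates, describe thermal stability against control samples on a log2 fold-change scale.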
# filanesib = compound: CON(C)C(=O)N1N=C(c2cc(F)ccc2F)S[C@@]1(CCCN)c1ccccc1 [filanesib]
# Summary of the method: as §1
# zotarolimus = compound: CO[C@H]1C[C@@H]2CC[C@@H](C)[C@@](O)(O2)C(=O)C(=O)N2CCCC[C@H]2C(=O)O[C@H]([C@H](C)C[C@@H]2CC[C@H](n3cnnn3)[C@H](OC)C2)CC(=O)[C@H](C)/C=C(\C)[C@@H](O)[C@@H](OC)C(=O)[C@H](C)C[C@H](C)/C=C/C=C/C=C/1C [zotarolimus]
# Summary of the method: as §1
# idasanutlin = compound: COc1cc(C(=O)O)ccc1NC(=O)[C@@H]1N[C@@H](CC(C)(C)C)[C@](C#N)(c2ccc(Cl)cc2F)[C@H]1c1cccc(Cl)c1F [idasanutlin]
# Summary of the method: as §1
# alisertib = compound: COc1cc(Nc2ncc3c(n2)-c2ccc(Cl)cc2C(c2c(F)cccc2OC)=NC3)ccc1C(=O)O [alisertib]
# Summary of the method: as §1
# [2] = compound: COc1cc2nc(-c3cc(F)ccc3O)nc(N[C@@H]3CNC[C@H]3C(C)(C)O)c2cc1OC
# Summary of the method: as §1
# gefitinib = compound: COc1cc2ncnc(Nc3ccc(F)c(Cl)c3)c2cc1OCCCN1CCOCC1 [gefitinib]
# Summary of the method: as §1
# [3] = compound: COc1cccc2cc(-c3nc([C@H]4CC[C@H](C(=O)O)CC4)n4ncnc(N)c34)[nH]c12
# Summary of the method: as §1
# lapatinib = compound: CS(=O)(=O)CCNCc1ccc(-c2ccc3ncnc(Nc4ccc(OCc5cccc(F)c5)c(Cl)c4)c3c2)o1 [lapatinib]
# Summary of the method: as §1
# pictilisib = compound: CS(=O)(=O)N1CCN(Cc2cc3nc(-c4cccc5[nH]ncc45)nc(N4CCOCC4)c3s2)CC1 [pictilisib]
# Summary of the method: as §1
# Sequence of UniProt Q9ULC5 (Q9ULC5 whole entry, looked up): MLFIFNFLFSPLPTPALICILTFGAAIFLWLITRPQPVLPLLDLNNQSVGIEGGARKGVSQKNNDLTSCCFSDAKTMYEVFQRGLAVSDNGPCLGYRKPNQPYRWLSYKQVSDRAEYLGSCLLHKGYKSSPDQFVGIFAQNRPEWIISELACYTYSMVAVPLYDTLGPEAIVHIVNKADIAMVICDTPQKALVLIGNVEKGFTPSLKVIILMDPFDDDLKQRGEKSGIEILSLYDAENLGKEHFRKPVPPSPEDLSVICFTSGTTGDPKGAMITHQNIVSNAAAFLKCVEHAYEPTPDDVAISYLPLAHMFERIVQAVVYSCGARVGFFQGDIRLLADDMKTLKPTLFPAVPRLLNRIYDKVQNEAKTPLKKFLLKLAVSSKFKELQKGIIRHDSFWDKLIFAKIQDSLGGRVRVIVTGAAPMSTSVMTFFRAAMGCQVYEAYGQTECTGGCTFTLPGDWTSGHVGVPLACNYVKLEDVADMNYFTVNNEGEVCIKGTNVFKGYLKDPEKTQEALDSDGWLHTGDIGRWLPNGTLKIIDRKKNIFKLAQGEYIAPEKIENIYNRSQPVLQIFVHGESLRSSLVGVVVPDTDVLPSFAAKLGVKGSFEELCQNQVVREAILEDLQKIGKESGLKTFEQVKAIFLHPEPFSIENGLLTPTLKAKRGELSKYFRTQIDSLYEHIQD
# Sequence of UniProt O95782 (O95782 whole entry, looked up): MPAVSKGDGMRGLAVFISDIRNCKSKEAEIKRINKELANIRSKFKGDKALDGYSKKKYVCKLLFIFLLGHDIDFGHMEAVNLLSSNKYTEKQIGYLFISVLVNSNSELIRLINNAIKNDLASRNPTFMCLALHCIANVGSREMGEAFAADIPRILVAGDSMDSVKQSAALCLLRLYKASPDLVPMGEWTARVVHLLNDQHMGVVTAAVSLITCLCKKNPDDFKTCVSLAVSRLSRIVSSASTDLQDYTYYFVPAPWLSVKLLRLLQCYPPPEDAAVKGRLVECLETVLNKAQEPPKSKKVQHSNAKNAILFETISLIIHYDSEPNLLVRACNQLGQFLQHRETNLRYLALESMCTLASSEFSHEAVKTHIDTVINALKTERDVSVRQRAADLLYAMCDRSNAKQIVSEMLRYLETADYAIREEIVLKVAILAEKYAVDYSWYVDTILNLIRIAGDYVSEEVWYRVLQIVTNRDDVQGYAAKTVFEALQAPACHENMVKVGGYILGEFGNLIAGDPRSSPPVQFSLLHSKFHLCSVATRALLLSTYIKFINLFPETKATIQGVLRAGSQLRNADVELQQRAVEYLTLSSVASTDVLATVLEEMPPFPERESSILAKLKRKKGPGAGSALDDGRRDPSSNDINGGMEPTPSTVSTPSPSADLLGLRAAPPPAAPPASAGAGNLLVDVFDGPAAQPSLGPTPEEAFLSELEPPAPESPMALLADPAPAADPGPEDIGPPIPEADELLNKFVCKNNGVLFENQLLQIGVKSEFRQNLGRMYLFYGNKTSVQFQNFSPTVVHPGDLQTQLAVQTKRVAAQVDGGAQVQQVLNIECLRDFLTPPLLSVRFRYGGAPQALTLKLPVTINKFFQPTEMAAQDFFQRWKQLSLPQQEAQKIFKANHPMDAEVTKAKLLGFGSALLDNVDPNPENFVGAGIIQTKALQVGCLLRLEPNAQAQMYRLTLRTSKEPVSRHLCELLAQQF
# Sequence of UniProt Q9UI12 (Q9UI12 whole entry, looked up): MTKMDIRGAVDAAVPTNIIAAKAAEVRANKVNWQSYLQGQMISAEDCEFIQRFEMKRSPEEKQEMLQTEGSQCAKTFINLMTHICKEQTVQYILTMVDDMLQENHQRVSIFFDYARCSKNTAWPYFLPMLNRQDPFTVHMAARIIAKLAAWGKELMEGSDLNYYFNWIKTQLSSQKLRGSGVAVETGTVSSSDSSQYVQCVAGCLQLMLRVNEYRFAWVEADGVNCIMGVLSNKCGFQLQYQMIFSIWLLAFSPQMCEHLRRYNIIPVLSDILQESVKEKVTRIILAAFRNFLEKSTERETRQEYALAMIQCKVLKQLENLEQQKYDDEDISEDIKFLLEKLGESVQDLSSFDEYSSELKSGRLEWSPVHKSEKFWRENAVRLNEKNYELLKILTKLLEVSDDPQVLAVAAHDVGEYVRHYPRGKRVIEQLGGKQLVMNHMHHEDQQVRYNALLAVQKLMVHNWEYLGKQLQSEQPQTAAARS
# Sequence of UniProt P53680 (P53680 whole entry, looked up): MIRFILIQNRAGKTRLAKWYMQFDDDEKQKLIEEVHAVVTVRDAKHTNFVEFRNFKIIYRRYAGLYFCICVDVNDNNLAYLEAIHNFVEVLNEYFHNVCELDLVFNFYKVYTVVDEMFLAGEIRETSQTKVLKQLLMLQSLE
# Sequence of UniProt Q9P287 (Q9P287 whole entry, looked up): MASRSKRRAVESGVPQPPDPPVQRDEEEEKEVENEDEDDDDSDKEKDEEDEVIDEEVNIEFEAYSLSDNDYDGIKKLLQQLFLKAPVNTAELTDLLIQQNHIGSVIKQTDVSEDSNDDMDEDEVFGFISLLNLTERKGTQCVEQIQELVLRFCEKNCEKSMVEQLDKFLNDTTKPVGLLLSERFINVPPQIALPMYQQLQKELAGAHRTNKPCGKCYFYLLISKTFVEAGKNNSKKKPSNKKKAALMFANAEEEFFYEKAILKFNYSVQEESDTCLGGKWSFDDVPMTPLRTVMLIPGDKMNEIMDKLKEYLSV
# Sequence of UniProt Q93050 (Q93050 whole entry, looked up): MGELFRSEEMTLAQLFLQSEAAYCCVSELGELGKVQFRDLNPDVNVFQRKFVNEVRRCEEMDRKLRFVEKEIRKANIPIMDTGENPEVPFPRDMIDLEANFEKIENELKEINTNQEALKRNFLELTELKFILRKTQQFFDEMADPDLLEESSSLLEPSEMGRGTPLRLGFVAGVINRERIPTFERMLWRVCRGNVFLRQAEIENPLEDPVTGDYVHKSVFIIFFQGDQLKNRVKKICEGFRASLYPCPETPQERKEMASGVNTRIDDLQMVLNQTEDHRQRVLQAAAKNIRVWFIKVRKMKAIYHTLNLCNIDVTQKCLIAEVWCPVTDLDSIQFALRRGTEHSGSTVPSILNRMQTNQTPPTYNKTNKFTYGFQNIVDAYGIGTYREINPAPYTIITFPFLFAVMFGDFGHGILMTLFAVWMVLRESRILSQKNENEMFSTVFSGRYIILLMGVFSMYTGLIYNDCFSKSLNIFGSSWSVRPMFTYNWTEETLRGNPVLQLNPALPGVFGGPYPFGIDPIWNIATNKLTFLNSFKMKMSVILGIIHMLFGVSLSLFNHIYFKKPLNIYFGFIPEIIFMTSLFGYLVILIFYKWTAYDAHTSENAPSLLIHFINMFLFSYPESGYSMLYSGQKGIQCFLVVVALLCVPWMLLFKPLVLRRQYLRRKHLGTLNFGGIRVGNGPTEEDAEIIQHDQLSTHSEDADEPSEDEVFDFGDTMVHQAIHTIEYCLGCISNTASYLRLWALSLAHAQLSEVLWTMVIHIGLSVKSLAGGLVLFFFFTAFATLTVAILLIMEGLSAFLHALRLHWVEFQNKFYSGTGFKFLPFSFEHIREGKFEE
# Sequence of UniProt Q4G176 (Q4G176 whole entry, looked up): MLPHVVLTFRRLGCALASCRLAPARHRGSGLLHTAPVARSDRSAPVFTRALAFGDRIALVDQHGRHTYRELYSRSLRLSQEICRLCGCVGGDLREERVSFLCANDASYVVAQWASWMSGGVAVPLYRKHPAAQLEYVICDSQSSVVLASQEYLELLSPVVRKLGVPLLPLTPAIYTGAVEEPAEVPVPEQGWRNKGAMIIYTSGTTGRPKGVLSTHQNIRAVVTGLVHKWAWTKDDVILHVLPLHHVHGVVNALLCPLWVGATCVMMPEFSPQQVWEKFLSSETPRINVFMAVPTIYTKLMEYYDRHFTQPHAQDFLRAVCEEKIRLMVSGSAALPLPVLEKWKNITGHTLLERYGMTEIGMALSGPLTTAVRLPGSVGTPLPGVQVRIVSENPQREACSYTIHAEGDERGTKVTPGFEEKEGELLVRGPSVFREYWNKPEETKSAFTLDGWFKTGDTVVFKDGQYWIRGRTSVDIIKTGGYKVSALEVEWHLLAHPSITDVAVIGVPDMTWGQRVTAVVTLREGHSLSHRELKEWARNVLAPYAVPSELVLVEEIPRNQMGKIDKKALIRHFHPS
# Sequence of UniProt P31749 (P31749 whole entry, looked up): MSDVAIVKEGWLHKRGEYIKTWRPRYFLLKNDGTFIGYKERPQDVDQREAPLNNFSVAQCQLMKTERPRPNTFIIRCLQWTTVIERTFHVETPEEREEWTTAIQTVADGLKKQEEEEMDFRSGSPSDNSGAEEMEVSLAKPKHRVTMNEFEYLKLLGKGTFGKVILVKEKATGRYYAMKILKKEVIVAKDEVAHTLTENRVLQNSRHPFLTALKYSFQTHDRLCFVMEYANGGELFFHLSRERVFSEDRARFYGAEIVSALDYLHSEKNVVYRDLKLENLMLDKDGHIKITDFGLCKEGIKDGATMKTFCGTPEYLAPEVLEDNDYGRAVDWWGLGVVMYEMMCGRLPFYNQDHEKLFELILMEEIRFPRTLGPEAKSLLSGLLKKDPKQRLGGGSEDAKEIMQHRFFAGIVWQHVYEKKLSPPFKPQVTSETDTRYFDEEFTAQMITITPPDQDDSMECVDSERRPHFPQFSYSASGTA
# Sequence of UniProt P21283 (P21283 whole entry, looked up): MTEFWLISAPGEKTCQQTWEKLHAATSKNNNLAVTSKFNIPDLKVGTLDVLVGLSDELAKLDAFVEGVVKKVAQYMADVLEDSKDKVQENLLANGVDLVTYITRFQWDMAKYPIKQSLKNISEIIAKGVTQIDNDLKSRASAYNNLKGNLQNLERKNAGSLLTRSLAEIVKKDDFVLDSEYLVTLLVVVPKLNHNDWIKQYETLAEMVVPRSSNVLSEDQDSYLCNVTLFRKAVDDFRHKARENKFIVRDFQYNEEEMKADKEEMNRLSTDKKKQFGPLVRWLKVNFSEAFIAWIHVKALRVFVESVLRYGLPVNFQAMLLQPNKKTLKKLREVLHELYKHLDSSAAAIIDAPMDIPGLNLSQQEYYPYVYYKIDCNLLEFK
Target,log2 fold change [1],log2 fold change (filanesib),log2 fold change (zotarolimus),log2 fold change (idasanutlin),log2 fold change (alisertib),log2 fold change [2],log2 fold change (gefitinib),log2 fold change [3],log2 fold change (lapatinib),log2 fold change (pictilisib)
AP2S1 (UniProt P53680),-0.031,0.037,0.013,-0.033,-0.159,0.023,0.017,-0.061,-0.022,-0.023
BRAP (UniProt Q7Z569),0.062,0.02,0.01,0.028,-0.058,-0.108,0.053,-0.134,0.073,-0.055
BCCIP (UniProt Q9P287),-0.022,0.06,0.031,-0.048,-0.086,0.033,0.036,-0.024,0.01,-0.024
ARFGAP2 (UniProt Q8N6H7),-0.067,0.024,-0.005,-0.029,-0.058,0.156,-0.004,-0.064,-0.001,0.013
ABHD16A (UniProt O95870),0.051,0.067,0.204,-0.042,-0.049,0.347 (active),0.158,-0.039,0.235,0.018
BCL9L (UniProt Q86UU0),-0.048,0.017,-0.043,0.028,0.014,0.02,0.034,-0.067,0.011,-0.007
AKT1 (UniProt P31749),-0.001,0.001,0.059,-0.134,-0.07,0.1,0.025,-0.224,0.135,0.216
ATP12A isoform 2 (UniProt P54707),-0.034,-0.015,-0.015,0.016,-0.008,0.071,0.032,0.043,-0.074,0.1
ACSL5 isoform 3 (UniProt Q9ULC5),-0.023,-0.118,0.073,-0.148,-0.009,-0.259,0.068,0.074,0.074,0.065
BRIX1 (UniProt Q8TDN6),-0.006,0.574,0.132,0.397,-0.23,-0.224,-0.039,-0.193,0.218,-0.004
ABCB6 (UniProt Q9NP58),-0.007,-0.077,0.055,-0.137,-0.069,0.058,-0.011,0.024,-0.005,0.06
ALDH6A1 (UniProt Q02252),-0.128,-0.025,0.024,-0.032,-0.09,0.029,0.04,0.066,0.02,0.063
ACP2 (UniProt P11117),-0.034,-0.121,-0.016,-0.026,0.036,-0.002,0.001,0.053,0.038,-0.031
ATP6V1H (UniProt Q9UI12),0.035,-0.106,0.055,-0.067,-0.1,-0.064,-0.121,-0.073,-0.009,-0.063
AGPS (UniProt O00116),0.074,-0.145,0.05,-0.037,-0.03,-0.044,0.069,0.048,0.018,-0.003
ATP6V0A2 (UniProt Q9Y487),-0.029,-0.083,0.011,0.004,-0.082,-0.07,-0.058,-0.056,0.016,-0.071
B4GALNT1 (UniProt Q00973),0.023,0.092,0.081,0.093,-0.063,-0.045,0.119,0.112,0.097,-0.045
ACSF3 (UniProt Q4G176),-0.099,-0.045,-0.01,0.051,0.001,-0.053,-0.096,0.054,-0.004,0.064
AAMP (UniProt Q13685),-0.031,0.003,0.029,-0.052,-0.049,-0.027,0.026,0.033,0.024,-0.002
APLP2 (UniProt Q06481),0.036,0.219 (active),0.002,0.058,-0.039,0.038,0.106,-0.04,0.09,0.091
ANKRD29 (UniProt Q8N6D5),0.339,-0.122,0.011,-0.077,-0.044,0.279,-0.066,-0.08,-0.126,0.177
ATP6V1C1 (UniProt P21283),-0.012,0.029,0.08,0.016,-0.069,-0.091,-0.286,-0.206,-0.046,-0.022
AP2A1 (UniProt O95782),0.044,0.045,0.033,0.027,-0.041,0.008,0.025,0.005,0.027,-0.042
AKR1C3 (UniProt P42330),0.87 (active),-0.028,0.066,-0.074,-0.087,-0.176,0.031,-0.214,-0.065,0.061
AGO1 (UniProt Q9UL18),-0.107,-0.015,-0.069,0.009,0.05,-0.031,-0.119,-0.029,0.061,-0.002
ANAPC2 (UniProt Q9UJX6),0.026,-0.042,0.012,-0.047,-0.074,-0.038,-0.034,-0.004,0.059,0.015
AARSD1 isoform 3 (UniProt Q9BTE6),-0.47 (active),-0.013,0.012,0.076,-0.067,-0.012,0.083,-0.081,0.045,0.029
ADD3 (UniProt Q9UEY8),0.018,0.059,-0.074,0.02,-0.063,0.057,0.021,0.063,-0.006,0.075
ATP6V0A1 isoform 3 (UniProt Q93050),0.021,-0.105,0.073,0.112,0.027,-0.298,-0.18,-0.21,0.033,-0.284
